Assay outcomes (PubChem BioAssay)
PLK1 PBD block – PLK1 (human) polo-box domain binding inhibition; AID 720504; Potency, µM, inactives show max response, negative = inhibition, actives largely listed as inhibitors; P53350; hit rate 2.8% among 360,000; Plk1 PBD binding of FITC phosphopeptide, fluorescence polarization; note: potency is the fitted concentration of half-maximal effect; series mostly up to about 57 µM; % is set by controls: 0 for no effect and ±100 for the full control effect; nearly all actives have a fitted effect of over 65% in size
KCNH2 3.1 inh – blocks the human KCNH2 3.1 channel isoform; U2OS KCNH2 3.1, thallium flux FluxOr; active compounds read low; activity change, % (tested at about 1.8 µM); hit rate 0.95% among 340,000; AID 720553;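 active = maximum activity change below -70%; inconclusive = maximum activity change from -70% to -50%; inactive = maximum activity change above -50%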;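 note: thallium influx rate constant from kinetic fluorescence after stimulation buffer; % is set by controls: 0 for no effect and ±100 for the full control effect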
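FluxOr-based Tl+ influx in U2OS cells transduced with KCNH2 3.1 virus; rate constants normalized to DMSO controls.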
KCNH2 WT inh – KCNH2 (human, wildtype) channel inhibition; U2OS, BacMam KCNH2, thallium flux FluxOr; active compounds read low; activity change, % at 1.84 µM; hit rate 0.37% among 340,000; AID 720551;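 active = maximum activity change below -70%; inconclusive = maximum activity change between -70% and -50%; inactive = maximum activity change above -50%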; note: % is set by controls: 0 for no effect and ±100 for the full control effect
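U2OS cells were transduced with wild-type KCNH2 virus (2.03 x 10^8 / mL) for 4 h at room temperature, then cultured overnight at 37 C. Thallium flux was read with FluxOr dye. Rate constants were normalized to DMSO controls.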
VDR inh – inhibitors of human vitamin D receptor. P11473. VDR-SRC2-3 peptide fluorescence polarization, 2 h. Potency, µM, inactives show max response, negative = inhibition, actives largely listed as inhibitors. hit rate 0.93% among 400,000. AID 504847; note: potency is the fitted concentration of half-maximal effect; % is set by controls: 0 for no effect and ±100 for the full control effect
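VDR–SRC2-3 interaction, FP format. Cmpds 23 nl via pintool, brief spin, 2 h ambient incubation.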
CBFb RUNX1 block – blocks binding between human CBF-beta and RUNX1. AlphaScreen CBFb-His/RUNX1-biotin binding, biochemical. Potency, µM (titrated, usually from 59.8 µM), inactives show top-dose activity, negative = inhibition, usual class: inhibitors. 230,000 tested, under 10 active; note: % of control where 0% means no effect
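Proteins preincubated together for 20 min at RT before compound addition; 15 min later, nickel and streptavidin beads were added and left 90 min prior to AlphaScreen measurement.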
MBNL1 CUG block – inhibitors of human MBNL1 binding to CUG repeat RNA; Q9NR56; TR-FRET MBNL1-His/biotin-(CUG)12 binding, 665/545 ratio; Potency, µM (titrated, usually from 57.5 µM), inactives show at the highest dose activity change, negative = inhibition, usual class: inhibitors; hit rate 0.036% among 280,000; AID 2675; active = well fitted inhibition curve with a large enough effect in the signal ratio, with a control signal flat, not every such curve was filed as active; inconclusive = small, poorly fitted or top-dose-only effect, or effect the other way, or a change in a side signal; inactive = no such curve, though single readings can be large or run the other way; the % refers to the signal ratio; note: potency is the fitted concentration of half-maximal effect; % is set by controls: 0 for no effect and ±100 for the full control effect
Target sequence (Q9NR56 whole entry, looked up): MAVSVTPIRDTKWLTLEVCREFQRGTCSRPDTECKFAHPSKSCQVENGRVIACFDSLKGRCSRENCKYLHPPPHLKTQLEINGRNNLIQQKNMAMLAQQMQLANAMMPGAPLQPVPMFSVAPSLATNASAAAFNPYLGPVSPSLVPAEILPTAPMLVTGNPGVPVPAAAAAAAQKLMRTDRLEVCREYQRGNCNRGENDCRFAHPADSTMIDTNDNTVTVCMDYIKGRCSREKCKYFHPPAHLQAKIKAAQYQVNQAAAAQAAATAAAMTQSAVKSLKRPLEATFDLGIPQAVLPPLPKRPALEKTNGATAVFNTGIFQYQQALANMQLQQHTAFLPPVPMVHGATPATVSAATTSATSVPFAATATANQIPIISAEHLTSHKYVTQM
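His-tagged MBNL1 binding to biotinylated (CUG)12 RNA was measured by TR-FRET using terbium anti-His antibody (0.055 ng/ul final) and streptavidin-XL665 (5 nM final). Compounds were titrated 92 nM to 58 uM; 60 min at room temperature.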
The depositor's hits bear a star; [ ] = another dose, or the depositor's remark. Compounds with a hit are over-represented: about 3.8% of the library has one in this group of screens. Unless noted, calls come from the whole dose curve; as a rule, active = well fitted curve in the direction sought with a large enough effect; inconclusive = small, poorly fitted or top-dose-only effect, or another doubt; inactive = no such curve, though single readings can be large; an effect the other way counts as inactive or inconclusive.

CN(C)C(=S)c1ccc(N(C)C)cc1 was read as PLK1 PBD block 27µM*, KCNH2 3.1 inh 2, KCNH2 WT inh 7, VDR inh inconclusive, CBFb RUNX1 block -12% and MBNL1 CUG block -8%.
Screening CN1CCN(C(=O)/C(=C/c2ccc(F)cc2)NC(=O)c2ccccc2)CC1 returned PLK1 PBD block -11%, KCNH2 3.1 inh -91*, KCNH2 WT inh -23, VDR inh -7% and MBNL1 CUG block -2%.
`CCCN1C(=O)c2ccccc2NC1c1ccc(OC)c(COc2cccc(C)c2C)c1` (stereo unspecified) gave VDR inh 0%.
`Cc1ccc(/C=C2\SC(=S)N(C3CCS(=O)(=O)C3)C2=O)o1` (stereo unspecified) gave PLK1 PBD block 19µM*, KCNH2 3.1 inh -14, KCNH2 WT inh -3, VDR inh -12%, CBFb RUNX1 block -7% and MBNL1 CUG block inconclusive.
For Cc1ccccc1NC(=S)NC(=O)c1cc(-c2ccccc2)nc2ccccc12 the results were PLK1 PBD block 30µM*, KCNH2 3.1 inh 0, KCNH2 WT inh -20, VDR inh -7%, CBFb RUNX1 block -21% and MBNL1 CUG block 8%.
For CC(C)(Oc1ccc(Cl)cc1)C(=O)Nc1nnc2n1CCS2 the results were VDR inh -5%.
Screening Cc1ccc(NC(=O)c2cc3ccccc3cc2O)cc1 returned PLK1 PBD block 3%, KCNH2 3.1 inh 6, KCNH2 WT inh 3, VDR inh inconclusive and MBNL1 CUG block -2%.
Screening CCCCc1nc2c(c3c1C[C@H](C)OC3)CN(C(=O)c1cc(I)ccc1F)CC2 returned CBFb RUNX1 block 6%[13.1 µM].
Screening COc1ccc2c(c1)Cc1sc(NC(=O)c3ccccc3)nc1-2 returned PLK1 PBD block -17%, KCNH2 3.1 inh -7, KCNH2 WT inh 5, VDR inh -20%, CBFb RUNX1 block 3% and MBNL1 CUG block 6%.
Screening CCOc1cnn(-c2cc(Oc3ccc(C)cc3)ncn2)c(=O)c1Cl returned PLK1 PBD block -1%, KCNH2 3.1 inh 9, KCNH2 WT inh -9, VDR inh 10%, CBFb RUNX1 block -1% and MBNL1 CUG block inconclusive.
`O=C(CSc1ncccn1)NN=C1CCCCCCC1` gave PLK1 PBD block -2%, KCNH2 3.1 inh 6, KCNH2 WT inh 2, VDR inh -26%, CBFb RUNX1 block -2% and MBNL1 CUG block -4%.
Screening Cc1nc(-c2ccc(Cl)cc2)sc1CCNC(=O)c1cccs1 returned VDR inh 6%.
`CCc1ccc(C(=O)c2c(N)c(-c3nc(-c4ccc5c(c4)OCO5)cs3)c3ccccn23)cc1` gave VDR inh -6%.
Screening CCCS(=O)(=O)Nc1cc(-c2cn3cccc(C)c3n2)ccc1C returned VDR inh 8%.
For COc1ccc(CN2C3CCC2CC(NC(=O)c2cccc(F)c2)C3)cc1 (stereo unspecified) the results were PLK1 PBD block 4%, KCNH2 3.1 inh -84*, KCNH2 WT inh -26, VDR inh -11% and MBNL1 CUG block -10%.
Nc1nc(=S)n(-c2ccccc2)[nH]1 was read as PLK1 PBD block 24µM*, KCNH2 3.1 inh -3, KCNH2 WT inh 3, VDR inh -12%, CBFb RUNX1 block 11% and MBNL1 CUG block -8%.
For Cn1c(=O)[nH]c(=O)c2c1nc(SCCO)n2Cc1ccccc1Cl the results were PLK1 PBD block 24µM*, KCNH2 3.1 inh -10, KCNH2 WT inh -3, VDR inh -8% and MBNL1 CUG block -2%.
`CC(=O)c1cc(C#N)c(NCc2cc(-c3ccccc3)no2)nc1C` gave PLK1 PBD block 0%, KCNH2 3.1 inh 9, VDR inh 0%, CBFb RUNX1 block -7% and MBNL1 CUG block -5%.
`NC(=O)c1ccc(SCC(=O)OCC(=O)NC2CCCCCCC2)c([N+](=O)[O-])c1` gave PLK1 PBD block 24µM*, KCNH2 3.1 inh 3, KCNH2 WT inh 1 and VDR inh -18%.
For COC(=O)CCS(=O)(=O)c1nc(-c2ccccc2)cc(C(F)(F)F)n1 the results were PLK1 PBD block 21µM*, KCNH2 3.1 inh 2, KCNH2 WT inh 14, VDR inh 20µM*, CBFb RUNX1 block 0% and MBNL1 CUG block 1%.
For CCOC(=O)c1c(C)[nH]c(C)c1C(=O)COC(=O)c1nn(CC)c(=O)c2ccccc12 the results were PLK1 PBD block 2%, KCNH2 3.1 inh -5 and KCNH2 WT inh -102*.
CCOC(=O)c1ccc(NC(=O)CN2C(=O)c3cccnc3Sc3ccccc32)cc1 was read as VDR inh 14%.
`C=C[C@]1(C)Cc2occ(C)c2C[C@H]1C(=C)C(=O)O` gave VDR inh inconclusive and CBFb RUNX1 block -3%.
For COCCn1ccc2c(OCC(=O)NCc3ccc(F)cc3)cccc2c1=O the results were VDR inh -1%.
`CCOC(=O)c1c(N)sc(C(=O)Nc2ccccc2F)c1C` gave PLK1 PBD block 5%, KCNH2 3.1 inh -3, KCNH2 WT inh 16, VDR inh 16%, CBFb RUNX1 block -2% and MBNL1 CUG block -3%.
`CC1NC(=O)NC1CCCCCC(=O)NCCc1ccccc1` (stereo unspecified) gave PLK1 PBD block -12%, KCNH2 3.1 inh 18, KCNH2 WT inh 8, VDR inh -9%, CBFb RUNX1 block inconclusive and MBNL1 CUG block 0.45µM*.
CCc1cc2c(=O)n(Cc3ccco3)c(SCC(=O)NC3CCS(=O)(=O)C3)nc2s1 (stereo unspecified) was read as PLK1 PBD block -6%, KCNH2 3.1 inh -48, KCNH2 WT inh 0, VDR inh -12%, CBFb RUNX1 block -10% and MBNL1 CUG block 1%.
CC(C)(C)C1=CC(=O)C(=O)C(C(C)(C)C)=C1 was read as PLK1 PBD block 3.8µM*, KCNH2 3.1 inh -5, VDR inh inconclusive, CBFb RUNX1 block -2% and MBNL1 CUG block 4%.
`CCc1nnc(NC(=O)C2CCCO2)s1` (stereo unspecified) gave PLK1 PBD block -11%, KCNH2 3.1 inh 22, KCNH2 WT inh 0, VDR inh 14%, CBFb RUNX1 block -1% and MBNL1 CUG block -7%.
`CNc1nnc(Sc2ncccc2[N+](=O)[O-])s1` gave PLK1 PBD block 15µM*, KCNH2 3.1 inh 4, KCNH2 WT inh 7, VDR inh -20%, CBFb RUNX1 block -3% and MBNL1 CUG block inconclusive.
Screening Cc1ccc(C(=O)Nc2onc3c2CCCC3)cc1 returned VDR inh -6%.
